Assay outcomes as filed in PubChem.
Pf growth 48h: inhibits P. falciparum growth in the first generation, 48 h; AID 504832; P. falciparum luciferase growth in erythrocytes, 48 h; 5.9% of 310,000 active; Potency, µM (doses to about 28.7 µM), without a hit: top-dose activity change, negative = inhibition, hits mostly inhibitors; further: potency means the concentration at half of the fitted maximal effect; on the % scale 0 is the no-effect control and ±100 the full control effect
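Cell-based growth assay: transgenic P. falciparum expressing firefly luciferase, cultured in red cells within RPMI 1640 containing 0.5% w/v Albumax, 24 mM bicarbonate and gentamycin. A drop in luciferase activity indicates inhibition.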
NS1 inh: influenza NS1 inhibition | Potency, µM (series often up to 46.1 µM), without a hit: at the highest dose activity, positive = more growth | 0.4% of 270,000 active; calls by dose curve; further: potency means the concentration at half of the fitted maximal effect; actives are rising curves; nearly all actives have a fitted effect of over 50% in size
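A cell-based growth assay was used: compounds that relieve NS1-induced slow growth of budding yeast raise OD600. Assay medium was yeast nitrogen base with ammonium sulphate and -URA supplement, pH 6.0, with 2% galactose.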
Shiga toxin inh: inhibitors of Shiga toxin in Vero cells | Vero cells, Shiga toxin protein synthesis inhibition reporter | inhibition, % at 38.7 µM | 9.2% of 290,000 active; in the data active means inhibition mostly above about 28%, no sharp cut-off; inactive means mostly below about 43%; further: 0% is about no effect
Cycloheximide cs: counter-screen for Shiga toxin inhibitors: cycloheximide protein synthesis inhibition; cell reporter, cycloheximide protein synthesis inhibition counterscreen; max response, %; 12% of 300,000 active; in the data active means max response mostly above about 13%, no sharp cut-off; inactive means mostly below about 14%; further: read at 38.3 µM for the half of the compounds with a filed dose; 0% is about no effect
Pf growth 96h: P. falciparum growth inhibition at 96 hour, primary screen for plastid delayed-death inhibitors; P. falciparum luciferase reporter growth, 96 h; Potency, µM (titrated, usually from 28.7 µM), inactives show at the highest dose activity change, negative = inhibition, hits mostly inhibitors; 6.9% of 320,000 active; further: potency means the concentration at half of the fitted maximal effect; on the % scale 0 is the no-effect control and ±100 the full control effect
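Plates of compound plus infected erythrocytes (2% hematocrit, 0.05% parasitemia final) incubate 96 hours, 37 C, 5% CO2. Detection reagent added; reduced luminescence from the parasites' luciferase reporter flags inhibition.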
Numbers without * were called inactive; i = inactive; ? = inconclusive; · = not tested or not shown; ! = not active in a repeat; [ ] = dose if it differs, or a comment. The list is not random: actives were taken first. Their share in the collection is about 21%. Unless noted, the call rests on the fitted dose curve; in most records, active means well fitted inhibition curve with a large enough effect; inconclusive means small, poorly fitted or top-dose-only effect, or another doubt; inactive means no such curve, though single readings can be large or run the other way.

SMILES | Pf growth 48h | NS1 inh | Shiga toxin inh | Cycloheximide cs | Pf growth 96h
CC1(C)CC(CC(=O)Nc2ccc([N+](=O)[O-])cc2)C(=O)O1 (centres undefined) | 42.6% | 20.5% | -6.3 | 1.7 | ?
CCOC(=O)c1cc(-c2ccc(OC)cc2)nc2c1c(C)nn2CCC(N)=S | ? | · | -9.1 | 2.7 | ?
Cc1ccc(C(=O)Nc2ccc(N3CCN(C)CC3)cc2)cc1C | 52.8% | 5.4% | 79.9* | 32.0* | 11.7µM*
COc1cccc(C(C(=O)NC2CCCC2)N(Cc2ccco2)C(=O)c2ccco2)c1OC (centres undefined) | ? | 12.3%[9.22 µM] | 18.4 | -1.2 | 100.2%
COc1ccc(OC)c(NC(=O)CSc2nnc(C3CCCCC3)o2)c1 | -5.0% | -6.3% | -6.3 | 0.8 | 17.3%
C#CCOCCOCCOCCNc1nc(N2CCN(C(=O)[C@H](CCCCN)n3cc([C@@H](N)CC(C)C)nn3)CC2)nc(N2CCN(C(=O)[C@H](Cc3ccc(O)cc3)n3cc([C@@H](N)CC(C)C)nn3)CC2)n1 | 0.3% | 2.8% | -6.5 | -1.1 | 23.7%
COc1ccccc1S(=O)(=O)Cc1ccc(C(=O)NCc2cccs2)o1 | 0.828µM* | -7.6% | -8.3 | -3.0 | ·
O=C(COC(=O)c1c[nH]c(=O)[nH]c1=O)Nc1ccccc1Br | 14.7% | 0.9% | -7.9 | -2.4 | 9.7%
Cc1ccc(C(=O)N/C(=C\c2ccccc2)C(=O)NCCN2CCOCC2)cc1 | 18.0% | 9.0% | -6.0 | 1.5 | 8.9%
Cc1sc2nc(C)n(/N=C/c3ccc(O)cc3O)c(=O)c2c1C | -29.9% | · | 19.1 | -0.9 | -2.1%
CCC(=O)Nc1ccc(C(=O)NNC(=O)c2ccc(C)cc2)cc1 | 0.3% | 9.1% | -11.3 | -2.6 | -21.6%
COCCNC(=O)c1c[nH]c2ccc(S(=O)(=O)Nc3ccc(F)cc3F)cc2c1=O | 0.0% | 6.2% | -10.4 | 15.0* | 0.0%
CCOC(=O)c1cc(-c2ccccc2)sc1NC(=O)C(C)Sc1nnc(C)s1 (centres undefined) | 13.1µM* | ? | 38.9 | 10.7* | ?
Oc1c(C=NCc2ccncc2)sc2ccccc12 | 18.5% | -6.5% | 83.7* | 46.7* | -8.6%
CC1(C)CC(N2CCN(c3ccccc3)CC2)=CC(=[N+]2CCCC2)C1 | 1.65µM* | -16.0% | -15.4 | -8.9 | 6.1%
Cc1ccc2c(COC(=O)c3ccc(C)c(C)c3)cc(=O)oc2c1 | 2.4% | 9.1% | 10.9 | 2.2 | 11.0%
O=C(COc1ccc(F)cc1)N(Cc1cccc(Br)c1)C1CCS(=O)(=O)C1 (centres undefined) | ? | -0.1% | -6.1 | -4.6 | ?
COc1ccc(/C(N)=N/OC(=O)c2cccc([N+](=O)[O-])c2)cc1 | · | -3.9% | 25.9 | 0.8 | ?
Cc1csc(NC(=O)c2ccccc2)n1 | 215.5% | -8.7% | · | 42.9* | ?
CCn1cnc2sc(C(=O)Nc3ccc4c(c3)OCO4)c(C)c2c1=O | 173.6% | 1.3% | 94.0* | 37.7* | 74.2%
COc1ccc(OCCNc2cc(Cl)ccc2[N+](=O)[O-])cc1 | -8.7% | 7.2% | 1.2 | 17.4* | 0.0%
CN(CC(=O)Nc1ccc(Cl)cc1F)C1CCS(=O)(=O)C1 (centres undefined) | 1.3% | · | · | · | 16.7%
CCCCn1c(SCC(=O)Nc2ccc3c(c2)OCO3)nc2c1c(=O)n(C)c(=O)n2C | ? | -8.7% | 12.4 | 7.8 | -1.5%
Cc1cc(C(F)F)n2nc(C(=O)Nc3c(F)cc(F)cc3Br)nc2n1 | 30.7% | 6.6% | -5.9 | -2.7 | ·
O=c1ccc2c(o1)/C(=C/C=C(Cl)Cl)CCC2 | 0.0% | ? | 24.4 | 20.2 | ?
SMILES | Pf growth 48h | NS1 inh | Shiga toxin inh | Cycloheximide cs | Pf growth 96h
CCOC(=O)c1ccccc1NC(=O)COC(=O)CSC(C)C(=O)Nc1cc(C)on1 (centres undefined) | -2.9% | -10.2% | -6.9 | -2.7 | 2.4%
COc1ccc(CN2C(=O)c3ccccc3C2C(=O)NCC2CCCO2)c(OC)c1 (centres undefined) | -9.2% | -2.1% | -7.0 | 7.5 | 4.65µM*
CN(C)[C@@H]1C(=O)C(C(N)=O)=C(O)[C@@]2(O)C(=O)C3=C(O)c4c(O)cccc4[C@@](C)(O)[C@H]3[C@H](O)[C@@H]12 | 13.5µM*! | 10.0% | -4.5 | -2.4 | 3.79µM*!
N/C(=N\OC(=O)Cc1ccccc1[N+](=O)[O-])c1ccncc1 | 17.6% | -0.7% | -6.9 | -1.5 | 26.2%
O=C(Oc1ccccc1C(=O)Nc1ccccc1)c1ccc(Br)c([N+](=O)[O-])c1 | 33.4% | -41.0% | 25.7* | 50.4* | 41.5%
COc1cccc(Nc2ccc(N3CCCCC3)cc2)c1OC | 4.65µM* | · | · | · | 2.33µM*
CCOCCCn1c(=NC(=O)c2cccs2)c(C#N)cc2c(=O)n3ccccc3nc21 | 4.65µM* | 2.0% | 12.5 | 0.8 | 10.4µM*
CC(=O)NCCC(=O)Nc1nc2ccc(Oc3ccccc3)cc2s1 | 162.5% | -17.3% | 100.8* | 61.5* | 285.2%
Cc1ccc(C(=O)CNc2ccccc2C)cc1 | 57.3% | -59.6% | 118.2* | 42.2* | -5.7%
CCc1ccc(CN2C(=O)c3ccccc3C2C(=O)NCc2cccnc2)cc1 (centres undefined) | ? | · | -10.9 | 5.2 | 53.2%
C/C(=C\C(=S)Nc1ccccc1)Nc1cccc2ccccc12 | -8.5% | 3.2% | 68.2* | 41.5* | 13.9%
O=S(=O)(Nc1ccc(-c2cn3c(n2)SCC3)cc1)c1ccccc1F | 1.4% | ? | 11.2 | 16.4 | ?
COc1ccc(F)cc1S(=O)(=O)NCCCn1ccnc1 | 6.4% | 4.4% | -6.4 | -0.6 | 6.0%
O=C(C[n+]1cc(Br)cc(Br)c1)c1cccc([N+](=O)[O-])c1 | ? | ? | -4.9 | 3.6 | ?
O=S(=O)(N/N=C/c1ccc(OC2CSC2)cc1)c1ccccc1 | 28.7% | 18.8% | 14.8 | 4.6 | -16.2%
Cc1cccc(C(=O)NNC(=O)c2ccc(-c3ccccc3)cc2)c1 | 7.7% | 6.0% | -8.5 | -0.6 | ?
CC(C)CCNC(=O)CN(C(=O)CCC(=O)Nc1ccccn1)c1ccc(F)c(Cl)c1 | ? | · | 16.6 | 5.8 | 41.3%
CCn1c2ccccc2c2cc(NC(=O)c3ccccc3[N+](=O)[O-])ccc21 | 0.5% | -1.4% | -9.3 | -1.2 | 15.6%
CC(O)c1cccc(NC(=O)CC(c2ccccc2)c2ccccc2)c1 (centres undefined) | -7.7% | 21.0% | -6.8 | -1.5 | ?
CCOC(=O)C1(N(CC)CC)Sc2cc(C)ccc2NC1=O (centres undefined) | ? | -25.3% | -2.7 | -3.8 | 5.86µM*
COc1ccccc1NC(=O)NCC(=O)Nc1c(C)cccc1C | -20.1% | 3.0% | -9.4 | -1.9 | 3.7%
CC(C)CC1NC(=O)N(CC(=O)c2ccc3c(c2)OCCO3)C1=O (centres undefined) | 98.9% | -4.3% | 134.8* | 34.3* | 132.0%
Cn1c(CN2CCN(C(=O)c3ccc(F)cc3)CC2)nc2cc([N+](=O)[O-])ccc21 | ? | -6.9% | -5.8 | -5.4 | 13.1µM*
OCC1(CCOc2ccccc2)CCN(CCCn2cccn2)CC1 | 40.2% | -0.4% | 4.3 | -2.1 | 10.4µM*
CCN(CC)C(=S)Nc1ccc2nc3n(c(=O)c2c1)CCCCC3 | 11.6% | · | 15.4 | 9.6 | 14.6%
COc1ccc(N2C(=O)/C(=C\c3ccco3)N=C2SCC(=O)NC(C)(C)C)cc1Cl | ? | 22.0% | 25.4 | 13.4* | ?
CC(C)(C)C(=O)Nc1ccccc1C(=O)Nc1cccnc1 | 9.3% | 5.7% | 14.7 | -3.0 | 45.8%
CCC(Cc1ccccc1)NS(=O)(=O)c1c(C)nc2scc(C)n2c1=O (centres undefined) | -3.0% | 3.6% | -11.3 | -5.6 | 16.1%
O=C(N/N=C/c1cc2c(cc1Cl)OCO2)c1ccc2c(c1)OCCO2 | 0.0% | 2.5% | 70.2* | 41.9* | ?
Cn1cccc1C(=O)OCc1cc(Cl)cc2c1OCOC2 | 74.8% | -12.1% | 145.1* | 61.6* | 211.1%
